# Measured values taken from PubChem BioAssay AID720650 (Broad Institute, 2013).
# Values without a mark were called inactive. Activity calls are given as the source filed them. How the calls were made is not given here.
# Test: C difficile toxins, biochemical counterscreen, UDPG substrate absence, confirmatory dose response (AID 720650)
# Details: series mostly up to 19.5 µM
row,Structure (SMILES),AC50
1,COc1cc(/C=N/NC(=O)c2nnn(-c3nonc3N)c2C(C)C)ccc1O,inactive
2,Cc1onc(-c2c(F)cccc2Cl)c1C(=O)Nc1nnc(C(F)(F)F)s1,inactive
3,Cc1ccc(/C=C/c2onc(C)c2S(=O)(=O)N2CCC(C(=O)N3CCCCC3)CC2)cc1,inactive
4,COC(=O)c1sc2nc(SCc3ccccc3C)n(N)c(=O)c2c1C,inactive
5,O=C(CSc1ccccc1)Nc1cc(S(=O)(=O)N2CCOCC2)ccc1N1CCOCC1,inactive
6,COc1cc(/C=N/NC(=O)c2cccc([N+](=O)[O-])c2)ccc1O,inactive
7,NC(=O)CC(NC(=O)c1ccccc1)c1ccc(NCCc2ccc(F)cc2)c([N+](=O)[O-])c1 (stereo not drawn),inactive
8,Nc1nnn(CC(=O)N/N=C/c2ccc(O)cc2)n1,16.5 µM (active)
9,COc1ccc(C(=O)Nc2ccc3c(c2)C(=O)N(C)[C@@H]2CC[C@H](CC(=O)NCC4CC4)O[C@@H]2CO3)cc1,inactive
10,Cc1ccc(/C=N/NC(=O)c2cccc(S(=O)(=O)Nc3ccccc3Cl)c2)o1,inactive
11,CN1C(=O)C(c2nnc(Nc3cccc4ccccc34)s2)C2CC1(C)Oc1ccccc12 (stereo not drawn),inactive
12,CNC(=S)N/N=C/c1c(C(=O)OC)cnn1-c1ccc(F)cc1F,inactive
13,Cc1ccccc1COc1ccc2oc(C)c(C(=O)O)c2c1,inactive
14,C[C@H](NC(=O)c1cc2c(cn1)[nH]c1ccccc12)C(=O)O,inactive
15,O=C1CSC(=Nc2ccc(O)cc2)N1,17.6 µM (active)
16,CCOc1ccc(NC(=O)c2ccc(CC)s2)c([N+](=O)[O-])c1,inactive
17,O=C(COc1ncnc2ccccc12)NCCc1ccc(F)cc1,inactive
18,Nc1ccc(-c2nc3ccc(N)cc3o2)cc1,12.5 µM (active)
19,CCOC(=O)C(=O)NNc1ccc(Cl)cc1,0.594 µM (active)

row,Structure (SMILES),AC50
1,COCC(=O)N1CC[C@@H]2[C@H]1c1cc(-c3cccc(OC)c3)ccc1N(C)[C@H]2CO,8.89 µM (active)
2,COc1cc2oc3ccc(C#Cc4ccccn4)cc3c(=O)c2cc1OC,inactive
3,COc1ccccc1N1CC(O)=C(c2nc3ccccc3s2)C1=N,> 39 µM
4,CCCCn1c(N)c(N(CCOC)C(=O)CSc2nnc(-c3ccco3)n2CC)c(=O)[nH]c1=O,inactive
5,O=C(N/C(=C\c1ccc(O)cc1)C(=O)N1CCCCC1)c1ccccc1,inactive
6,CN(C)c1ccc(NC(=O)/C=C/c2c(Cl)cccc2Cl)cc1,inactive
7,COc1cc(/C=N/NC(=O)CSc2ccccn2)ccc1O,inactive
8,COc1ccc(CNCCc2ccc3c(c2)OCO3)cc1Br,inactive
9,COC(=O)C1=C[C@@H](C(=O)OC)[C@@H]2C3=C(C(=O)[C@]2(C)NC(=O)c2ccccc2)[C@H](C)n2c(=O)n(C)c(=O)n2[C@@H]3C1,inactive
10,CC(=O)C1=CCC(c2ccccc2)N(S(=O)(=O)c2ccc(C)cc2)C1 (stereo not drawn),inactive
11,Cc1[nH]c(-c2ccc(F)cc2)cc1C(=O)N1CCN(c2ccccc2)CC1,inactive
12,O=C(NCc1cc(C(F)(F)F)cc(C(F)(F)F)c1)C1CC(c2c(Cl)cccc2Cl)=NO1 (stereo not drawn),inactive
13,Cc1ccc(Cc2c(-c3ccc(C)cc3)nc3ccc(Cl)cn23)cc1,inactive
14,COc1cc(/C=N/NC(=O)CCN2CCCCC2)ccc1O,inactive
15,COc1ccc(-c2ccc3c(c2)[C@H]2[C@H](CCN2C(=O)Cc2cccnc2)[C@@H](CO)N3C)cc1,14.7 µM (active)
16,COc1cc(/C=N/NC(=O)C2COc3ccccc3O2)ccc1O (stereo not drawn),inactive
17,Cc1cccc(CN2CCN(c3ncccn3)CC2)c1,inactive
18,CC(=O)N(C)C[C@@H]1Oc2cc(/C=C/c3ccccc3)ccc2S(=O)(=O)N([C@H](C)CO)C[C@@H]1C,> 39 µM
19,COc1ccc(C(=O)N2CCOCC2)cc1S(=O)(=O)N1CCCc2ccccc21,inactive
